Shown are actives, neighbours in structure and some others; about 1.1% of the full set was active somewhere.
LAP4-GFP MLPCN = yeast TOR pathway LAP4-GFP modulation | S. cerevisiae LAP4-GFP multiplex, flow cytometry GFP, 3 h; median GFP as percent of DMSO wells | GFP response vs DMSO, % at 10 µM | hit rate 0.34% among 320,000 | AID 2023;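 active means GFP response vs DMSO above a set limit, about the screen mean plus 3 SD, cut at about 150% in these data; inconclusive means under 70 cell events counted for the yeast strain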
CIT2 TOR yeast = yeast TOR pathway CIT2-GFP modulation; S. cerevisiae CIT2-GFP strain, flow cytometry, 3 h; 100 means same as DMSO wells; AID 2029; GFP response vs DMSO, % at 10 µM; hit rate 0.065% among 320,000;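 active means GFP response relative to DMSO above a set limit, near the screen mean plus 3 SD, cut at about 150% in these data; inconclusive means Fewer than 70 cells measured for a yeast strain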;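 further: ratio of well median GFP fluorescence to mean of DMSO wells on the plate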
AGP1 TOR yeast = alters AGP1-GFP fluorescence in TOR pathway yeast screen | S. cerevisiae AGP1-GFP multiplex flow cytometry, 3 h; GFP as percent of DMSO wells | hit rate 0.02% among 320,000 | GFP response vs DMSO, % at 10 µM;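 active means GFP response relative to DMSO above a set limit, near screen average plus 3 SD, cut at about 150% in these data; inconclusive means fewer than 70 cells counted for the yeast strain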;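 further: median GFP channel fluorescence of the gated AGP1 strain per well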
RPL19A TOR yeast = alters RPL19A-GFP fluorescence in TOR pathway yeast screen | S. cerevisiae RPL19A-GFP strain, flow cytometry, 3 h; active compounds read low | percent response vs DMSO, % at 10 µM | hit rate 0.3% among 330,000;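 active means percent response vs DMSO below 50%; inconclusive means fewer than 70 events counted for the yeast strain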;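 further: median channel GFP fluorescence of the barcoded RPL19A-GFP strain; lower means less RPL19A-GFP as with rapamycin TOR inhibition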
VLA-4 inh = inhibition in a human VLA-4 binding assay; VLA-4 expressing cells, ligand binding flow cytometry; inhibition, % (about 7 µM as worked out from the volumes in the protocol); hit rate 0.2% among 330,000; in the data active means inhibition above about 50%
Target sequence (P13612 whole entry, looked up): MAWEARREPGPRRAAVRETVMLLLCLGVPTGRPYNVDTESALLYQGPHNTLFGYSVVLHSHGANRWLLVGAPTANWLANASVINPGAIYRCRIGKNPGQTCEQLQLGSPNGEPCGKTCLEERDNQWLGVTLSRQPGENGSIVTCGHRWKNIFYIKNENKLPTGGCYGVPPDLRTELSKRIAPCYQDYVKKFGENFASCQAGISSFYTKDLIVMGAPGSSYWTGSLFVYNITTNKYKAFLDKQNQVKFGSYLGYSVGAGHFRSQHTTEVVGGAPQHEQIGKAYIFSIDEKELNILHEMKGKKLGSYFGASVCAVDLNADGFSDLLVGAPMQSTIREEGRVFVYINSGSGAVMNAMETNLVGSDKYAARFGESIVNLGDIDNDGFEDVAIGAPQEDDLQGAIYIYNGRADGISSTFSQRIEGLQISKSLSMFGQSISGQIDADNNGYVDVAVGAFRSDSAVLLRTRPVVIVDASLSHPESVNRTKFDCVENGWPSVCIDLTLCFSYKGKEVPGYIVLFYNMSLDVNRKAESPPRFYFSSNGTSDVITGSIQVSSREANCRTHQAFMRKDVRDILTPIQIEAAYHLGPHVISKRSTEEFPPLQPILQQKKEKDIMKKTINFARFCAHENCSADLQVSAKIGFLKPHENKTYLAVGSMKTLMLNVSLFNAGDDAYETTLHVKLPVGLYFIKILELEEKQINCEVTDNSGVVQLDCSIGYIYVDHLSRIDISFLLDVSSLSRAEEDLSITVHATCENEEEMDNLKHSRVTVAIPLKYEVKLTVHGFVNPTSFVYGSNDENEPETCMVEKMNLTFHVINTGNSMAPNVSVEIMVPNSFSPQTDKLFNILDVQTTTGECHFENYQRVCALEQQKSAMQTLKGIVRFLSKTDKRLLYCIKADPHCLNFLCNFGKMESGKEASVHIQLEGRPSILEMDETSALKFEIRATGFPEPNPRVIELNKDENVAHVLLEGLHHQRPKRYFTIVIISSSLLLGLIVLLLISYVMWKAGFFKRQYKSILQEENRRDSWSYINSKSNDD
MEP2 TOR yeast = modulators of TOR pathway MEP2-GFP in S. cerevisiae | S. cerevisiae MEP2-GFP strain, flow cytometry GFP, 3 h; 100% = DMSO control level | GFP response vs DMSO, % at 10 µM | hit rate 0.51% among 330,000 | AID 2016;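 active means GFP response versus DMSO above a set limit, roughly screen mean plus 3 SD, cut at about 180% in these data; inconclusive means fewer than 70 cells counted for a yeast strain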;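 further: median GFP fluorescence of the barcode-gated MEP2-GFP cells per well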
VLA-4 allo CP = confirmation of allosteric modulators of human VLA-4 integrin; shares compounds with VLA-4 inh; inhibition, % at 6.7 µM; U937 cells, HUTS-21 LIBS mAb binding, flow cytometry; LDV ligand present at threefold Kd; hit rate 2% among 1,300; in the data active means inhibition above about 40%
Hits are given with their value; - = inactive; ? = inconclusive; . = not tested or not shown.

SMILES | LAP4-GFP MLPCN | CIT2 TOR yeast | AGP1 TOR yeast | RPL19A TOR yeast | VLA-4 inh | MEP2 TOR yeast | VLA-4 allo CP
O=C(N1CCOCC1)N1CCC(NC(=O)C23CC4CC(CC(C4)C2)C3)CC1 | - | - | - | - | 52 | - | -
Cc1ccc(C(=O)c2cc([N+](=O)[O-])ccc2N2CCOCC2)c(C)c1 | - | - | - | - | - | - | 49.6
O=C(c1ccc2nc(N3CCOCC3)sc2c1)N1CCN(C(=O)c2ccco2)CC1 | - | - | - | - | - | - | -
Cc1ccccc1NC(=O)c1ccc2nc(N3CCOCC3)sc2c1 | - | - | - | - | - | - | -
CCCCN(C(=O)c1cc(=O)[nH]c2ccccc12)c1c(N)n(CCCC)c(=O)[nH]c1=O | - | - | - | - | - | - | .
CCN1CCN(Cc2ccc(NC(=O)c3ccc(C)c(NC(=O)N4CCNC4=O)c3)cc2C(F)(F)F)CC1 | - | - | - | - | - | - | -
COCCn1c(-c2ccco2)nc2nc3ccccc3nc21 | - | - | - | - | 92 | - | -
CC12CCC(=O)N1C(C(=O)N1CCN(c3cccc(Cl)c3)CC1)CS2 (centres undefined) | - | - | - | - | - | - | .
S=C(NCCCc1ccccc1)Nc1ccccc1Cl | - | - | - | - | 50 | - | -
O=C(c1cc(-c2ccccc2)nc2ccccc12)N1CCN(C2CCS(=O)(=O)C2)CC1 (centres undefined) | - | - | - | - | - | - | .
CCOC(=O)c1[nH]c2ccccc2c1NC(C)=O | - | - | - | - | 68 | - | -
Cc1cn(-c2cc(C(=O)Nc3ccc(C)c(NC(=O)N4CCNC4=O)c3)cc(C(F)(F)F)c2)cn1 | - | - | - | - | 59 | - | -
CC/C(=N\NC(=O)c1ccc(N2CCCC2=O)cc1)c1ccccc1 | - | - | - | - | - | - | .
COc1ccccc1CNC(=O)C(C)NS(=O)(=O)c1ccccc1 (centres undefined) | - | - | - | - | - | - | -
CCOc1ccccc1NC(=O)COc1ccc2ccc(=O)oc2c1 | - | - | - | - | - | - | .
C/C(CC1CC(C)OC1=O)=N\NC(N)=S (centres undefined) | - | - | - | - | - | - | .
COc1ccc(C(C)(C)C)cc1NC(=O)COC(=O)C1=NNC(=O)CC1 | - | - | - | - | - | - | .
COc1ccc(OCC(=O)Nc2ccccc2C(=O)NC(C)C)cc1 | - | - | - | - | - | - | -
O=C1OC(C(=O)NCc2ccccc2)Cc2ccccc21 (centres undefined) | - | - | - | - | - | - | .
COc1ccc(/C=C\C(=O)NCc2ccc3c(c2)cc(C)n3C)cc1OC | - | - | - | - | 58 | - | -
COC(=O)c1cc(S(=O)(=O)NCC2CCN(CCc3cccs3)CC2)cn1C | - | - | - | - | - | - | .
COc1ccc(OC)c2sc(NC(=O)c3cccc(N4C(=O)CCC4=O)c3)nc12 | - | - | - | - | 65 | - | -
Cc1cc(C(=O)N2CCN(C(=O)c3ccco3)CC2)ccc1[N+](=O)[O-] | - | - | - | - | 51 | - | -
CC(C)NC(=O)c1ccc(N(Cc2ccccc2)S(C)(=O)=O)cc1 | - | - | - | - | - | - | .
COc1ccc(NC(=O)CCN2C(=O)c3ccccc3C2=O)c(OC)c1 | - | - | - | - | - | - | .
SMILES | LAP4-GFP MLPCN | CIT2 TOR yeast | AGP1 TOR yeast | RPL19A TOR yeast | VLA-4 inh | MEP2 TOR yeast | VLA-4 allo CP
COc1cc(C(=O)COC(=O)c2ccc([N+](=O)[O-])o2)cc(OC)c1OC | - | - | - | - | - | - | .
CC(=O)c1cccc(NC(=S)NC(=O)c2ccc(C)cc2)c1 | - | - | - | - | - | - | .
N#Cc1ccsc1NC(=O)C1CCN(S(=O)(=O)c2cccs2)CC1 | - | - | - | - | - | - | .
C[C@H](Cc1ccccc1)Nc1ncnc2c1ncn2[C@@H]1O[C@H](CO)[C@@H](O)[C@H]1O | - | - | - | - | 59 | - | -
COc1cccc(-c2sc3ccccc3c2-c2ccc(OCCN(C)C)cc2)c1 | - | - | - | - | 72 | - | 44
O=C(COC(=O)Cc1ccccc1F)NNC(=O)c1ccc([N+](=O)[O-])cc1 | - | - | - | - | - | - | .
Cc1cccc(C(=O)Nc2ccc3ccccc3c2)c1 | - | - | - | - | - | - | .
COC(=O)[C@@H](Cc1c[nH]c2ccccc12)NC(=O)CCC(=O)c1ccc(Br)cc1 | - | - | - | - | - | - | .
Nc1ncn([C@@H]2O[C@H](CO)[C@@H](O)[C@H]2O)c(=O)n1 | - | - | - | - | - | - | .
O=C(CCSc1ccc(Cl)cc1)N1CCN(S(=O)(=O)c2ccccc2)CC1 | - | - | - | - | - | - | .
S=C(NCCc1ccccc1)Nc1ccccc1Cl | - | - | - | - | - | - | .
O=C1NN(c2ccccc2)C(=O)/C1=C/c1cccs1 | - | - | - | - | - | - | -
CCN(CC)CC(=O)NCc1cc(-c2ccc(OC)cc2)no1 | - | - | - | - | - | - | .
CCC(=O)N(Cc1ccc(S(N)(=O)=O)cc1)C1CC(=O)N(c2ccc(OC)cc2)C1=O (centres undefined) | - | - | - | - | - | - | -
Cc1c(NC(=O)CCC(=O)N2CCOCC2)c(=O)n(-c2ccccc2)n1C | - | - | - | - | - | - | .
CC(=O)Nc1ccc(/C=C(\C#N)C(N)=O)cc1 | - | - | - | - | - | - | -
CSc1nc(C)c(Cc2ccccc2)c(=O)[nH]1 | - | - | - | - | - | - | .
O=C1C2C3C=CC(c4ccccc4)(C2C(=O)N1c1cccc(Cl)c1)C1C(=O)N(c2cccc(Cl)c2)C(=O)C31 (centres undefined) | - | - | - | - | 57 | - | -
CCOC(=O)c1c(C)[nH]c(C(=O)COC(=O)C2CC2)c1C | . | . | . | . | . | . | -
Cc1cc(Nc2ccccc2)nc2cc(O)ccc12 | - | - | - | - | 56 | - | -
Cc1ccc(NC(=O)CSc2n[nH]c(-c3cccnc3)n2)cc1Cl | - | - | - | - | - | - | .
COc1cc(/C=C2/S/C(=N/S(=O)(=O)c3ccccc3)NC2=O)c([N+](=O)[O-])cc1OC | - | - | - | - | 52 | - | -
CC(OC(=O)COc1cccc2c1OC(C)(C)C2)C(=O)Nc1ccc(S(N)(=O)=O)cc1 (centres undefined) | - | - | - | - | - | - | .
O=C(O)CCS(=O)(=O)c1nc(-c2cccs2)cc(C(F)(F)F)n1 | - | - | - | - | - | - | .
O=C1NCC(=O)N2CCC[C@@H]12 | - | - | - | - | 54 | - | -
Cc1ccc2c(c1)N(CC(=O)NCC(C)c1ccccc1)C(=O)c1cccnc1O2 (centres undefined) | - | - | - | - | 53 | - | -
CCOc1ccc(CCNC(=O)COC(=O)c2ccc(S(=O)(=O)N3CCCC3)cc2)cc1OCC | - | - | - | - | - | - | .
